Source: PubChem BioAssay AID1224903 (Bradner/Qi Labs at DFCI, 2016)
Hit rate of the full screen: of about 66,000 compounds, about 720 (1.1%) were called active. Rule as the data show it: active = normalised signal below about 0.5; inactive = the rest, inconclusive results apart. Shown is part of a subset that was picked to be rich in actives.

Each molecule was assayed against Chromobox protein homolog 7 (Homo sapiens) (UniProt O95931) (assay: blockers of CBX7 binding to H3K27me3 peptide – biochemical, AlphaScreen, primary screen (AID 1224903)). Settings: AlphaScreen His6-CBX7 / biotin-H3K27me3 peptide binding, stronger effect = lower value; z-score: measured here: z-score of CBX7 signal.
Chain of Chromobox protein homolog 7 (Homo sapiens) (O95931 whole entry, looked up): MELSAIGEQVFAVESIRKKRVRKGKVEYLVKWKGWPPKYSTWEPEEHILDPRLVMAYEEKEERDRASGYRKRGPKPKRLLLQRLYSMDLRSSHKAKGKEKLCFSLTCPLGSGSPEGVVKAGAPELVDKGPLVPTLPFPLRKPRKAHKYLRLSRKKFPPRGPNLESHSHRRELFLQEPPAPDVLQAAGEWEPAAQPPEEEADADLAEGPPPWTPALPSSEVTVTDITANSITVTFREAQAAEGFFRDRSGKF

Row | SMILES | normalised signal (fraction of DMSO) | z-score
1 | CCOC(=O)c1cccc(NC(=O)Cn2nc(Cc3ccncc3)c3ccccc3c2=O)c1 | 0.996 (inactive) | -0.0743
2 | Cc1ccc(-c2nnc(SCC(=O)Nc3cc(C)on3)o2)cc1 | 1.19 (inactive) | 2.87
3 | COc1ccc(CCNC(=O)CSc2nnc(CNC(=O)c3cccs3)o2)cc1OC | 0.975 (inactive) | -0.715
4 | Cc1ccc(-c2nc(C#N)c(NCCCn3ccnc3)o2)cc1 | 0.442 (active) | -0.658
5 | O=C(O)c1ccc(Nc2nc(-c3ccccc3)c3cc(Br)ccc3n2)cc1 | 1.05 (inactive) | 2.04
6 | Cc1ccc(-c2nc3ncccc3o2)cc1NC(=O)c1ccc(Br)cc1 | 0.923 (inactive) | -0.643
7 | COc1ccc(-n2ccnc2SCC(=O)Nc2ccc(C)cc2)cc1 | 0.62 (inactive) | -0.504
8 | CC(C)n1cnc2cc(NCc3ccccc3Cl)ccc21 | 0.463 (active) | -15.4
9 | O=C(NCCCc1ccccc1)c1ccc2c(c1)N(Cc1ccccc1)CCS2 | 0.992 (inactive) | -0.011
10 | CC1CCCCN1CCCNC(=O)C1CCC(=O)N1C1CCCC1 (stereo unspecified) | 1.05 (inactive) | 1.64
11 | CC(=O)Nc1ccc(S(=O)(=O)NCc2ccc(C(=O)NCCc3ccc(C)cc3)cc2)cc1 | 1.42 (inactive) | 1.84
12 | COc1ccccc1N1CCN(C(c2cccs2)C(C)NC(=O)c2ccc3c(c2)OCO3)CC1 (stereo unspecified) | 0.905 (inactive) | -2.32
13 | Cc1ccc(OCC(=O)Nc2ccc(S(=O)(=O)Nc3nccs3)cc2)c(Br)c1 | 1 (inactive) | 0.0983
14 | COc1ccc(-c2cc(C(=O)NCCCn3ccnc3)no2)cc1 | 0.983 (inactive) | -0.364
15 | CCOc1ccc(CNC(=O)C(C)N2C(=O)COc3ccc(C)cc32)cc1 (stereo unspecified) | 0.421 (active) | -10.5
16 | Cc1ccc(C2CC(c3ccc(C)cc3)n3ncnc3N2)cc1 (stereo unspecified) | 1.02 (inactive) | 0.839
17 | COc1ccc(C2CC(=O)N(CC(=O)Nc3ccc(C)c(Cl)c3)c3ccccc3S2)cc1 (stereo unspecified) | 0.931 (inactive) | -1.15
18 | CC1CCCCN1S(=O)(=O)c1ccc(C(=O)Nc2nnc(-c3cccs3)o2)cc1 (stereo unspecified) | 0.92 (inactive) | -1.8
19 | COc1ccc2[nH]c(C)c(CCNS(=O)(=O)c3ccc(Cl)c(OC)c3)c2c1 | 0.845 (inactive) | -0.316
20 | COc1ccc(OC)c(NC(=O)CCc2c(C)nc3c(c(C)nn3-c3ccc(C)cc3)c2C)c1 | 0.992 (inactive) | -0.0612
21 | CCN1CCN(c2ccc(Nc3nc(-c4ccccc4)c4cc(Cl)ccc4n3)cc2)CC1 | 0.231 (active) | -24.9
22 | Cc1ccc(-c2nnc(Nc3ccc(OCC(N)=O)cc3)c3ccccc23)cc1S(=O)(=O)NC(C)C | 0.723 (inactive) | -5.21

Row | SMILES | normalised signal (fraction of DMSO) | z-score
23 | Cc1ccc(NC(=O)c2cc(C)nn2-c2ccccc2)c(C)c1 | 1.04 (inactive) | 1.18
24 | c1ccc(SCCc2ccc3cc(-c4ccccc4)cn3c2)cc1 | 0.986 (inactive) | -0.335
25 | Fc1cnc(Nc2ccc(Cl)cc2)nc1Nc1ccc(Cl)cc1 | 1.05 (inactive) | 0.523
26 | CC(C)c1ccc(C(=O)CC2(O)C(=O)N(Cc3ccccc3)c3ccc(Br)cc32)cc1 (stereo unspecified) | 0.876 (inactive) | -1.19
27 | COc1ccc2c(c1OC)C(=O)N(c1ncn[nH]1)C2 | 0.25 (active) | -16
28 | O=S1(=O)N=C(N2CCCCC2)c2ccccc21 | 1.07 (inactive) | 2
29 | COc1ccc(OC)c(S(=O)(=O)NCCc2c(C)[nH]c3ccc(C)cc23)c1 | 0.427 (active) | -0.571
30 | COc1cccc(CNc2ccc3c(c2)ncn3C)c1 | 0.916 (inactive) | -1.96
31 | Cc1cccc(N(C)C(=O)C(NS(=O)(=O)c2ccc3c(c2)CCC(=O)N3)c2ccccc2)c1 (stereo unspecified) | 1.06 (inactive) | 0.379
32 | CCN(CC)S(=O)(=O)c1ccc(C(=O)Nc2nnc(-c3cc(OC)cc(OC)c3)o2)cc1 | 0.885 (inactive) | -1.93
33 | Cc1ccccc1Cn1c(CCNC(=O)C(C)(C)C)nc2ccccc21 | 1.12 (inactive) | 1.79
34 | CCc1ccc(C(=O)CC2(O)C(=O)N(CCc3ccccc3)c3ccc(Br)cc32)cc1 (stereo unspecified) | 0.626 (inactive) | -10.8
35 | COc1cccc(-c2nc(CS(=O)(=O)CC(=O)NCCCN(CC(C)C)CC(C)C)c(C)o2)c1 | 1.42 (inactive) | 3.56
36 | O=C(NC1CC1)c1ccc2c(c1)NC(=O)c1ccccc1N2 | 0.861 (inactive) | -2.13
37 | Cc1cccc(CCNC(=O)CN2CCN(Cc3ccc(F)cc3Cl)C2=O)c1 | 1.02 (inactive) | 0.228
38 | CC(=O)N1CCc2cc(S(=O)(=O)N(CCO)Cc3ccccc3)ccc21 | 1.17 (inactive) | 1.75
39 | Cc1cccc(CCNC(=O)CCCNS(=O)(=O)c2ccc3c(c2)CCC(=O)N3)c1 | 1.06 (inactive) | 2.11
40 | O=C(COc1ccc(Cl)cc1)NCc1nnc(SCC(=O)NCC2CCCO2)o1 (stereo unspecified) | 1.04 (inactive) | 1.76
41 | Cc1nc2cc(C(=O)NCc3ccc(F)cc3)ccc2n1-c1cccc(F)c1 | 0.995 (inactive) | -0.21
42 | Cc1cc(NCC(C)c2ccccc2)n2ncnc2n1 (stereo unspecified) | 1.03 (inactive) | 0.546
43 | COc1ccc(OCc2nc(C#N)c(N(C)Cc3ccccc3)o2)cc1 | 0.575 (inactive) | -2.65
